HP1b chromo inh: HTS for Inhibitors of HP1-beta Chromodomain Interactions with Methylated Histone Tails; AlphaScreen HP1-beta / biotin-H3K9me3 peptide binding; Potency, µM (series often up to 114 µM), without a hit: at the top dose activity change, negative = inhibition, actives largely listed as inhibitors; Chromobox protein homolog 1 (Homo sapiens), P83916; 0.56% of 390,000 active; further: potency means the concentration at half of the fitted maximal effect; nearly all actives have a fitted effect of over 70% in size
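Compound inhibition of the preformed complex between 50 nM HP1-beta and 50 nM biotinylated H3K9me3 peptide was read by AlphaScreen. Buffer was PBS pH 7.4 with 0.01% Tween-20. Incubations ran 30 min at room temperature, with 10 ug/mL donor/acceptor beads.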
PI5P4Ka inh: qHTS for Inhibitors of phosphatidylinositol 5-phosphate 4-kinase (PI5P4K). PI5P4Kalpha enzyme, ADP-Glo luminescence, 60 min; hits give low values. 1.2% of 330,000 active. max response, %. Phosphatidylinositol 5-phosphate 4-kinase type-2 alpha (Homo sapiens), P48426; active means max response of -50% or lower; inconclusive means between -30% and -50%; inactive means -30% or higher; further: value at the top dose of about 77 µM; on the % scale 0 is the no-effect control and ±100 the full control effect
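Enzyme plus substrate dispensed, test compounds pinned in, then ATP (5 microM final) added. After 60 min at RT, ADP-Glo reagent 1 for 45 min and reagent 2 for 30 min preceded luminescence imaging.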
BAZ2B inh: qHTS Assay for Inhibitors of BAZ2B; AID 504333, 2011; AlphaScreen BAZ2B-H3K14Ac peptide displacement; Potency, µM (doses to about 114 µM), for inactives: at the top dose activity change, negative = inhibition, most hits filed as inhibitors; 4.4% of 360,000 active; further: potency means the concentration at half of the fitted maximal effect; on the % scale 0 is the no-effect control and ±100 the full control effect; nearly all actives have a fitted effect of over 60% in size
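AlphaScreen displacement of biotin-H3(5-23)K14Ac peptide (50 nM final) from BAZ2B (50 nM final) in PBS pH 7.4, 0.01% Tween-20; complex preformed 30 min RT, then compounds (top 110 uM) 30 min RT, beads 20 min dark.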
JMJD2A Tudor: qHTS Assay for Inhibitors of JMJD2A-Tudor Domain; 4.4% of 390,000 active; AID 504339, 2011; AlphaScreen JMJD2A-Tudor / H3K4me3 peptide binding; Lysine-specific demethylase 4A (Homo sapiens), O75164; Potency, µM (highest dose often 114 µM), for inactives: top-dose activity change, negative = inhibition, actives largely listed as inhibitors; further: potency means the concentration at half of the fitted maximal effect; on the % scale 0 is the no-effect control and ±100 the full control effect; nearly all actives have a fitted effect of over 50% in size
L3MBTL1 block: qHTS Assay for the Inhibitors of L3MBTL1. Lethal(3)malignant brain tumor-like protein 1 (Homo sapiens), Q9Y468. Potency, µM (series often up to 57.1 µM), for the others: at the highest dose activity, negative = inhibition, most hits filed as inhibitors. 0.66% of 230,000 active. AlphaScreen L3MBTL1–H3K9me1 peptide binding; further: potency means the concentration at half of the fitted maximal effect; on the % scale 0 is the no-effect control and ±100 the full control effect; nearly all actives have a fitted effect of over 60% in size
Target sequence (Q9Y468 whole entry, looked up): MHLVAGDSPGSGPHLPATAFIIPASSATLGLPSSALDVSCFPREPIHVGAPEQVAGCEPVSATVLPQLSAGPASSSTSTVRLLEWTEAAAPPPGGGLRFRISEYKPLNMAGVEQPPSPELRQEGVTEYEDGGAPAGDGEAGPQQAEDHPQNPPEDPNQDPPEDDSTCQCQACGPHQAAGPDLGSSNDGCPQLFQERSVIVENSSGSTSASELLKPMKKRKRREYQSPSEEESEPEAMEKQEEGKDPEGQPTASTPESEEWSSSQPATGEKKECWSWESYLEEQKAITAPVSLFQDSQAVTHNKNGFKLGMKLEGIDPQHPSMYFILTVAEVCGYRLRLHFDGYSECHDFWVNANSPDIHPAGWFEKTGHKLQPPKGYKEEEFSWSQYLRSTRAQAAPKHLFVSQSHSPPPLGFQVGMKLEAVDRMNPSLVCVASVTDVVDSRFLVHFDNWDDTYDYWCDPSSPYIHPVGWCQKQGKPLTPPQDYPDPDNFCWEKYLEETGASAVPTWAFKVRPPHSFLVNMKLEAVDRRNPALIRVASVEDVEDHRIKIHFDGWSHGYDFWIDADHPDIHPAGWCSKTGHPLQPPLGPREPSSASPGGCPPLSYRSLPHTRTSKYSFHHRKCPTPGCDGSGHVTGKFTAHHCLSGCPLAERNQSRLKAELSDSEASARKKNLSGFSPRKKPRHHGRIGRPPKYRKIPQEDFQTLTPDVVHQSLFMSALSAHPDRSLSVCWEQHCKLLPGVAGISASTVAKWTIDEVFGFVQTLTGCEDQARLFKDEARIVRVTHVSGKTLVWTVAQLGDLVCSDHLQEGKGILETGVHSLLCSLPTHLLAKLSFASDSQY
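L3MBTL1 (50 nM) pre-complexed 30 min with biotinylated H3(1-15)K9me1 peptide (75 nM), then compounds added for 30 min at room temperature; AlphaScreen streptavidin donor/nickel chelate acceptor beads (10 ug/mL final) read after 30 min dark incubation.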
KDM4E inh: qHTS Assay for Inhibitors of Human Jumonji Domain Containing 2E (JMJD2E); JMJD2E catalytic domain, FDH-coupled NADH fluorescence (FDH is formaldehyde dehydrogenase); 1.6% of 230,000 active; Potency, µM (top dose mostly 57.1 µM), for the others: top-dose activity change, negative = inhibition, usual class: inhibitors; active means well fitted inhibition curve with a large enough effect, not every such curve was filed as active; inconclusive means small, poorly fitted or top-dose-only effect, or another doubt; inactive means no such curve, though single readings can be large or run the other way;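 further: potency means the concentration at half of the fitted maximal effect; 0% = wells with enzyme and -100% = buffer wells without enzyme; nearly all actives have a fitted effect of over 50% in size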
The depositor's hits bear a star; [ ] = remark or other dose. Most compounds without a hit are left out; they make up all but 5.7% or so of the library. Unless noted, the call rests on the fitted dose curve; in most records, active means well fitted inhibition curve with a large enough effect; inconclusive means small, poorly fitted or top-dose-only effect; inactive means no such curve, though single readings can be large or run the other way.

`Nc1ccc(Oc2cc(N)cc(Oc3ccccc3)c2)cc1` gave HP1b chromo inh inconclusive, PI5P4Ka inh 15, BAZ2B inh 50µM* and JMJD2A Tudor inconclusive.
Screening CC(C)Oc1ccc(CNCC2(O)CCOC(C)(C)C2)cc1 (stereo unspecified) returned HP1b chromo inh inconclusive, PI5P4Ka inh -2, BAZ2B inh inconclusive, JMJD2A Tudor 2.2µM*, L3MBTL1 block 15% and KDM4E inh inconclusive.
Screening COCCNc1nc(NCc2ccc(C)cc2C)c2sccc2n1 returned PI5P4Ka inh -1.
Screening COc1ccc(-c2nc3ccc(NC(=O)COC(C)=O)cc3c(=O)n2Cc2ccccc2)cc1COc1ccc(NC(C)=O)cc1 returned HP1b chromo inh -3% and JMJD2A Tudor 79µM*.
`CCN(CCNC(=O)C1CCN(Cc2nc(-c3ccc(Cl)cc3)oc2C)CC1)c1ccccc1` gave HP1b chromo inh inconclusive, PI5P4Ka inh -1, BAZ2B inh 14µM*, JMJD2A Tudor 50µM*, L3MBTL1 block inconclusive and KDM4E inh -6%.
CC(C)C1Cc2c(sc(NC(=S)NC(=O)c3ccccc3)c2C#N)CO1 (stereo unspecified) was read as HP1b chromo inh 52%, PI5P4Ka inh 4, BAZ2B inh 11%, JMJD2A Tudor -18%, L3MBTL1 block -7% and KDM4E inh 2%.
For CN(c1ccccc1)S(=O)(=O)c1ccc(C(=O)Nc2nnc(C3CC3)o2)cc1 the results were HP1b chromo inh 12%, PI5P4Ka inh -2, BAZ2B inh inconclusive, JMJD2A Tudor -24%, L3MBTL1 block 12% and KDM4E inh inconclusive.
`CCC1=C2CC[C@H]3C(=O)N(c4ccccc4)C(=O)[C@H]3[C@H]2[C@@]2(Cc3ccccc3)C(=NCCOC)OC(=O)N2C1=O` gave KDM4E inh -4%.
CN(C)c1ccc(C(CNC(=O)c2ccccc2)c2c[nH]c3ccccc23)cc1 (stereo unspecified) was read as HP1b chromo inh 40µM*, PI5P4Ka inh 2, BAZ2B inh 14µM*, JMJD2A Tudor inconclusive, L3MBTL1 block inconclusive and KDM4E inh 2%.
For COC(=O)/C(Cc1cc(Br)c(OC)c(Br)c1O)=N/O the results were KDM4E inh -23%.
Screening Cc1cc(NC(=O)CSc2nnc(-c3ccc([N+](=O)[O-])cc3)o2)no1 returned HP1b chromo inh 47%, PI5P4Ka inh -1, BAZ2B inh 22µM* and JMJD2A Tudor 89µM*.
For Clc1ccc(CN2CCCCCC2)cc1 the results were HP1b chromo inh inconclusive, PI5P4Ka inh 6, BAZ2B inh inconclusive, JMJD2A Tudor 1.8µM* and L3MBTL1 block -4%.
For COc1ccc(N2CCN(S(=O)(=O)CCNC(=O)c3c(F)cccc3Cl)CC2)cc1 the results were HP1b chromo inh 22%[57 µM], BAZ2B inh -17% and JMJD2A Tudor -4%.
For Cc1ccc(CCNC(=O)c2c3c(nc4ccccc24)C(=O)N(C2CCCCC2)C3)cc1 the results were HP1b chromo inh 34%, BAZ2B inh -10% and JMJD2A Tudor -16%.
`Cc1cc(/C=N/Nc2ccc([N+](=O)[O-])cn2)c(C)n1-c1ccccc1` gave HP1b chromo inh 7%, PI5P4Ka inh -17, BAZ2B inh inconclusive, JMJD2A Tudor -32% and KDM4E inh 6%.
`CCc1ccc(S(=O)(=O)c2c(C(=O)c3ccc(C)c(C)c3)cnc3ccccc23)cc1` gave HP1b chromo inh 13%, BAZ2B inh -25% and JMJD2A Tudor -20%.
O=C(Cc1cc(=O)[nH][nH]1)N/N=C/C=C/c1ccccc1 was read as HP1b chromo inh -15%, PI5P4Ka inh -60*, BAZ2B inh -34%, JMJD2A Tudor inconclusive, L3MBTL1 block -8% and KDM4E inh 6%.
Screening CCOC(=O)c1cc(-c2ccc(OC)c(S(=O)(=O)NC3CCCCC3)c2)on1 returned HP1b chromo inh -11%, BAZ2B inh -5% and JMJD2A Tudor -24%.
Screening COc1cc(/C=C2\C(=N)N3N=C(S(C)(=O)=O)SC3=NC2=O)ccc1OS(=O)(=O)c1ccccc1 returned BAZ2B inh 50µM*.
S=c1[nH]nc([C@@H]2C[C@H]2c2ccccc2)n1-c1ccccc1 was read as HP1b chromo inh -5%, PI5P4Ka inh -8, BAZ2B inh -9%, JMJD2A Tudor 18µM*, L3MBTL1 block -3% and KDM4E inh -17%.
CCCOc1ccc(C(=O)N(Cc2ccccc2Cl)C2CCS(=O)(=O)C2)cc1 (stereo unspecified) was read as HP1b chromo inh 5%, BAZ2B inh -9% and JMJD2A Tudor 1%.
O=C1c2ccccc2C(=O)N1/N=C/c1ccc(O)c(O)c1 was read as HP1b chromo inh -20%[57 µM], PI5P4Ka inh -12, BAZ2B inh inconclusive, JMJD2A Tudor 8.9µM*, L3MBTL1 block inconclusive and KDM4E inh 16µM*.
Screening O=C(CN1CCN(S(=O)(=O)c2ccc3ccccc3c2)CC1)Nc1ccc(N2CCOCC2)cc1 returned HP1b chromo inh -9%, PI5P4Ka inh -11, BAZ2B inh -38%, JMJD2A Tudor -44%, L3MBTL1 block -4% and KDM4E inh -2%.
COc1ccc(NC(C)C(=O)Nc2ccc(C(C)(C)C)cc2)cc1Cl (stereo unspecified) was read as HP1b chromo inh -37%, PI5P4Ka inh 0, BAZ2B inh 45µM*, JMJD2A Tudor inconclusive and KDM4E inh -4%.
`COC(=O)C1=C(CN2CCc3ccccc32)NC(=O)NC1c1cc(C)ccc1C` (stereo unspecified) gave HP1b chromo inh 6%, PI5P4Ka inh 3, BAZ2B inh 50µM*, JMJD2A Tudor inconclusive, L3MBTL1 block -7% and KDM4E inh -18%.
`C=CCn1c(O)c(C2=c3ccccc3=NC2=O)c2ccccc21` gave HP1b chromo inh inconclusive, PI5P4Ka inh -13, BAZ2B inh 6.3µM*, JMJD2A Tudor 10µM* and L3MBTL1 block 0%.
S=c1[nH]nc(C23CC4CC(CC(C4)C2)C3)n1Cc1ccco1 was read as HP1b chromo inh 4%, PI5P4Ka inh 5, BAZ2B inh inconclusive, JMJD2A Tudor 50µM*, L3MBTL1 block -9% and KDM4E inh -1%.
`O=C(COc1ccc([N+](=O)[O-])cc1)Nc1cc(S(=O)(=O)N2CCCCC2)ccc1N1CCCCC1` gave HP1b chromo inh -16%, PI5P4Ka inh 2, BAZ2B inh -38%, JMJD2A Tudor 20µM* and L3MBTL1 block 2%.
`CCN(CC)c1ccc(NC(=O)c2ccccc2Br)cc1S(=O)(=O)Nc1ccccc1OC` gave HP1b chromo inh 6.3µM*, PI5P4Ka inh inconclusive, BAZ2B inh inconclusive, JMJD2A Tudor 18µM*, L3MBTL1 block -13% and KDM4E inh -24%.
Screening Cc1ccc2cc(C)c3nnc(SCc4ccc(C(=O)O)cc4)n3c2c1C returned HP1b chromo inh 27%, PI5P4Ka inh 2, BAZ2B inh inconclusive, JMJD2A Tudor 40µM* and KDM4E inh -10%.

High-throughput results from PubChem.
